Rows were chosen to be rich in hits. Some 0.93% of all compounds tested hit in one or more screens of this group.
CIT2 TOR yeast: modulators of CIT2-GFP expression in yeast, primary screen, S. cerevisiae, GFP fusion, multiplex flow cytometry, MLPCN library; S. cerevisiae CIT2-GFP strain, 3 h; 100 means same as DMSO wells; GFP response vs DMSO, % at 10 µM; 320,000 tested, 0.065% active;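 active = GFP response relative to DMSO above a set limit, near the screen mean plus 3 SD, cut at about 150% in these data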;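 also: ratio of well median GFP fluorescence to mean of DMSO wells on the plate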
AGP1 TOR yeast: modulators of AGP1-GFP expression in yeast TOR pathway, primary screen, cell-based, multiplex flow cytometry, S. cerevisiae, MLPCN library; 3 h; GFP as percent of DMSO wells; GFP response vs DMSO, % at 10 µM; 320,000 tested, 0.02% active; AID 2066, 2009;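 active = GFP response relative to DMSO above a set limit, near screen average plus 3 SD, cut at about 150% in these data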;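 also: median GFP channel fluorescence of the gated AGP1 strain per well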
MEP2 TOR yeast: modulators of MEP2-GFP levels in yeast, primary screen, S. cerevisiae, multiplex flow cytometry, MLPCN library. S. cerevisiae MEP2-GFP strain, 3 h; 100% = DMSO control level. GFP response vs DMSO, % at 10 µM. 330,000 tested, 0.51% active. AID 2016, 2009;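 active = GFP response versus DMSO above a set limit, roughly screen mean plus 3 SD, cut at about 180% in these data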;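 also: median GFP fluorescence of the barcode-gated MEP2-GFP cells per well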
LAP4-GFP MLPCN: modulators of LAP4-GFP expression in yeast, primary screen, S. cerevisiae, multiplex flow cytometry, MLPCN library. 320,000 tested, 0.34% active. 3 h; median GFP as percent of DMSO wells. GFP response vs DMSO, % at 10 µM;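 active = GFP response vs DMSO above a set limit, about the screen mean plus 3 SD, cut at about 150% in these data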
RPL19A TOR yeast: RPL19A-GFP expression modulators in yeast, primary screen, cell-based, S. cerevisiae, multiplex flow cytometry, MLPCN; AID 2025, 2009; percent response vs DMSO, % at 10 µM; S. cerevisiae RPL19A-GFP strain, 3 h; stronger effect = lower value; 330,000 tested, 0.3% active;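 active = percent response vs DMSO below 50%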;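 also: median channel GFP fluorescence of the barcoded RPL19A-GFP strain; lower means less RPL19A-GFP as with rapamycin TOR inhibition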
LAP4-GFP pick2: LAP4-GFP expression modulators in yeast, confirmation, cell-based, second cherry pick, flow cytometry | shares compounds with LAP4-GFP MLPCN | S. cerevisiae LAP4-GFP strain, 3 h | GFP response vs DMSO, % at 10 µM | 590 tested, 20% active;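 active = GFP signal as percent of the solvent control above about 150%, meaning raised reporter expression, limit read from the data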
MEP2 cherry2: modulators of MEP2-GFP levels in yeast, confirmation, S. cerevisiae, flow cytometry GFP, second cherry picks; shares compounds with LAP4-GFP MLPCN; S. cerevisiae MEP2-GFP strain, 3 h; GFP response vs DMSO, % at 10 µM; 590 tested, 10% active;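 active = GFP signal above 150% of the solvent control wells, that is a rise of more than half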;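 also: median channel GFP fluorescence of all gated yeast cells per well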
RPL19A GFP CP2: RPL19A-GFP modulators in TOR pathway yeast, confirmation, cell-based, S. cerevisiae, flow cytometry, second cherry pick. S. cerevisiae RPL19A-GFP strain, 3 h; stronger effect = lower value; 100% means same as DMSO wells. shares compounds with LAP4-GFP MLPCN. GFP response vs DMSO, % at 10 µM. AID 2623, 2010. 590 tested, 3% active;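 active = under 65% GFP response relative to DMSO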;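 also: median GFP channel fluorescence per well over the all cells gate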
CIT2-GFP pick2: modulators of CIT2-GFP expression in yeast, confirmation, flow cytometry, second cherry pick, single plex. shares compounds with LAP4-GFP MLPCN. S. cerevisiae CIT2-GFP strain, 3 h; DMSO control wells read 100%. GFP response vs DMSO, % at 10 µM. 590 tested, 8% active. AID 2624, 2010;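 active = GFP response vs DMSO above about 150%, limit read from the data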;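 also: median green fluorescence per well over all gated yeast cells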
AGP1 GFP CP2: AGP1-GFP expression modulators, hit retest, confirmation, cell-based, flow cytometry, S. cerevisiae, cherry pick set 2. 590 tested, under 10 active. S. cerevisiae AGP1-GFP strain, 3 h. percent response vs DMSO, % at 10 µM. AID 2643, 2010. shares compounds with LAP4-GFP MLPCN;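 active = over 150 percent of DMSO response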;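 also: median GFP channel fluorescence over all cells without mother daughter split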
s288c autofluor: compound autofluorescence in yeast s288c, dose response, artefact control for yeast TOR pathway GFP screen, s288c strain; shares compounds with LAP4-GFP MLPCN; S. cerevisiae s288c, 520 nm autofluorescence, flow cytometry, 3 h; stronger effect = higher value; zero means same as solvent-only cells; fluorescence change (kMESF span) at 33 µM; 610 tested, under 10 active;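 active = fluorescence span over the dose series, or activity score, above about 33, limit read from the data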
s288c autofl DR: autofluorescence of compounds in yeast s288c, dose response, artefact control for yeast TOR pathway GFP screen, primary hits, KU SAR, s288c parental; shares compounds with LAP4-GFP MLPCN; S. cerevisiae s288c parental, compound autofluorescence, flow cytometry, 3 h; fluorescence change (span) at 33 µM; 110 tested, under 10 active; AID 488829, 2010;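 active = fluorescence change span, or the activity score built from it, above 25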
TORC1 bypass: wild-type yeast growth inhibition sparing TORC1 bypass cells, mechanism study for yeast TOR pathway GFP screen, BY4741 wild type, TORC1 bypass strain; shares compounds with LAP4-GFP MLPCN; S. cerevisiae BY4741 spot growth rating, 48-72 h; stronger effect = lower value; growth rating (0-3) at 30 µM; 120 tested, under 10 active; AID 504456, 2011;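 active = growth rating at most 1 for wild type yeast while the TORC1 bypass strain still grows fully, rated 3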
Hits are given with their value; n = inactive; x = not tested or not shown; [ ] = another dose, or the depositor's remark.

SMILES	CIT2 TOR yeast	AGP1 TOR yeast	MEP2 TOR yeast	LAP4-GFP MLPCN	RPL19A TOR yeast	LAP4-GFP pick2	MEP2 cherry2	RPL19A GFP CP2	CIT2-GFP pick2	AGP1 GFP CP2	s288c autofluor	others
Cc1cccc(N=C2NC(=O)/C(=C/C=C/c3ccco3)S2)c1C	n	n	n	162	n	190	n	n	n	n	n
Oc1c(C(Nc2cccc(C(F)(F)F)c2)c2cccnc2)ccc2cccnc12 (stereo not given)	n	n	n	n	n	x	x	x	x	x	x
CC1=C/C(=N\OS(=O)(=O)c2ccccc2)C(C)=CC1=O	n	n	n	234	n	x	x	x	x	x	n
Cn1c(N)c(Sc2ccc([N+](=O)[O-])cc2)c(=O)n(C)c1=O	n	n	n	n	n	x	x	x	x	x	x
O=C(CN(C1CCCCC1)S(=O)(=O)c1ccccc1)N1CCCC1	n	n	n	n	n	x	x	x	x	x	x
O=C(/C=C/c1ccccc1)NC(=S)NNC(=O)c1ccco1	n	n	n	n	n	x	x	x	x	x	x
Cc1cccnc1NC(=O)c1csnn1	n	n	n	n	n	x	x	x	x	x	x
O=C(CSc1nnc(C2CC2)n1Cc1ccco1)NCC(F)(F)F	n	n	n	n	n	x	x	x	x	x	x
O=C(Nc1ccc(C(=O)N2CCCCC2)cc1)c1ccccc1Br	n	n	218	152	n	n	n	n	n	n	x
Cc1oc(-c2cccc(Cl)c2)nc1CN1CCC(C(=O)NCCCN2CCCC2=O)CC1	n	n	n	n	n	x	x	x	x	x	x
CC(=O)Nc1ccc(S(=O)(=O)N[C@@H](C)C(=O)OCC(=O)NC2CCCC2)cc1	n	n	n	n	n	x	x	x	x	x	x
O=C(OCC(=O)N1CCN(C(=O)c2ccco2)CC1)c1cc(-c2ccc(F)cc2)nc2ccccc12	n	n	n	187	n	n	201	n	n	n	n	s288c autofl DR=n;TORC1 bypass=n
O=C(Nc1nccs1)C(c1ccccc1)N1CCCC1 (stereo not given)	n	n	n	n	n	x	x	x	x	x	x
O=C(CN1CCN(c2ccccc2F)CC1)c1c[nH]c2ccccc12	n	n	n	159	n	n	n	n	n	n	x
Cc1ccc(N=Nc2ccc(O)c3ncccc23)cc1	n	n	n	157	n	188	n	n	150	n	n
Cc1ccc2c(c1)c(/C=C/c1cc[n+](C)cc1)c(C)n2C	206	n	289	198	n	x	x	x	x	x	n
Oc1ccc(/C=N/Nc2nc(-c3cccnc3)nc3ccccc23)c(O)c1	n	n	n	n	n	x	x	x	x	x	x
COc1ccccc1N=Nc1ccc(O)c2ncccc12	n	n	n	249	n	x	x	x	x	x	n
N#Cc1ccc(OCC(=O)OCC(=O)Nc2sccc2C(N)=O)cc1	n	n	n	n	n	x	x	x	x	x	x
CCn1nc(C)cc1C(=O)n1nc(C)c(Sc2ncccn2)c1C	n	n	n	n	n	x	x	x	x	x	x
O=[N+]([O-])c1cc(O)c2ncccc2c1	n	n	n	169	n	x	x	x	x	x	n	s288c autofl DR=n;TORC1 bypass=n
CCOC(=O)c1c(C)[nH]c(C)c1C(=O)COC(=O)/C=C/c1cccc(F)c1	231	n	309	246	n	n	n	n	n	n	x
CC(C)CNC(=S)N1CCC(C(=O)c2ccc3c(c2)OCCO3)CC1	n	n	n	n	n	x	x	x	x	x	x
CC1(C)CNC(=O)c2sc(N3CCCCC3)nc2C1	n	n	n	n	n	x	x	x	x	x	x
Cc1ccccc1C(=O)NNC1=NCCC1	n	n	n	n	x	x	x	x	x	x	x
SMILES	CIT2 TOR yeast	AGP1 TOR yeast	MEP2 TOR yeast	LAP4-GFP MLPCN	RPL19A TOR yeast	LAP4-GFP pick2	MEP2 cherry2	RPL19A GFP CP2	CIT2-GFP pick2	AGP1 GFP CP2	s288c autofluor	others
O=C(OCC(=O)N1CCN(C(=O)c2ccco2)CC1)c1cc(-c2cccc(Br)c2)nc2ccccc12	n	n	n	162	n	x	x	x	x	x	n	s288c autofl DR=n;TORC1 bypass=n
O=C(/C=C/c1cc[n+](CC(=O)c2ccc3cccc4c3c2CC4)cc1)c1ccc2cccc3c2c1CC3	n	n	n	n	n	x	x	x	x	x	x
N#Cc1nccnc1S(=O)(=O)c1cccs1	n	n	n	250.5	n	x	x	x	x	x	n
CC(C)N(C(=O)[C@H]1CC(CC(=O)NCCC2=CCCCC2)C(=O)N2CCc3c([nH]c4ccccc34)[C@]12C)C(C)C (stereo not given in full)	n	n	n	n	n	x	x	x	x	x	x
Cc1ccnc2c1ccc1c(C)ccnc12	n	n	n	166	n	n	n	n	n	n	x
CN1CCN(C(c2ccc(C(F)(F)F)cc2)c2ccc3cccnc3c2O)CC1 (stereo not given)	n	n	n	322.0	n	x	x	x	x	x	n	s288c autofl DR=n;TORC1 bypass=n
O=C1C=C(c2ccccc2)C(=O)N1Nc1ccccc1	n	n	n	n	48	x	x	x	x	x	n
Cc1ccc(S(=O)(=O)N2CCN(c3ccccc3)CC2)cc1C(=O)NC1CCCCC1	n	n	n	n	n	x	x	x	x	x	x
Cc1occc1-c1nnc(SCC(=O)NC2CCC(C)CC2)o1 (stereo not given)	n	n	n	n	n	x	x	x	x	x	x
C/C(=N\NC(=O)c1ccccc1Cl)c1ccccn1	n	n	n	n	n	x	x	x	x	x	x

Screening results: PubChem BioAssay, NMMLSC
